Screens from PubChem.
PLC-gamma1 inh: blocks human PLC-gamma1 enzyme activity; P19174; inhibition, % at 12.2 µM; purified PLC-gamma1, fluorogenic substrate, fluorescence; actives 0.84% (n = 370,000)
ADAM10 inh: inhibitors of human ADAM10. O14672. recombinant ADAM10, EDANS/DABCYL FRET peptide cleavage, 3 h. inhibition, % at 7 µM. actives 0.62% (n = 370,000). AID 720582;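 active = inhibition above a per-campaign cutoff equal to the mean of compounds falling between control-based bounds plus 3 SD, cut at about 20% in these data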;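 note: 0% = DMSO wells while the 100% control is not disclosed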
PLCb3 inh: blocks human PLC-beta3 enzyme activity | Q01970 | Purified PLC-beta3, fluorogenic substrate, fluorescence | inhibition, % at 12.2 µM | actives 0.18% (n = 370,000) | AID 720704; in the data active = inhibition above about 11%;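 note: 0% = median of compound wells on plate and 100% = full blocker control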
proKLK7 act: proKLK7 (human) activation, primary screen. activation, % at 7 µM. purified proKLK7, EDANS-DABCYL substrate fluorescence; 100% is mature enzyme control, 0% vehicle. AID 652039. actives 0.9% (n = 370,000). P49862;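 active = activation above the mean of all tested compounds plus 3 SD, computed per campaign excluding outliers beyond control limits, cut at about 13% in these data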
ADAM17 inh: inhibitors of human ADAM17; inhibition, % at 6.95 µM; actives 0.83% (n = 370,000); recombinant ADAM17, EDANS/DABCYL FRET peptide cleavage;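 active = inhibition above the mean of compounds lying between control limits plus 3 SD, set per campaign, cut at about 8.5% in these data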;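 note: 0% = DMSO-only wells as the low control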
PLCgamma1 ctr: PLC-gamma1 inhibition, counter-screen for PLC-beta3 hits; shares compounds with PLC-gamma1 inh; purified PLC-gamma1, fluorogenic substrate, fluorescence; inhibition, % at 12.3 µM; actives 3.1% (n = 3,300); AID 743258
PLCbeta3 conf: confirmation of human PLC-beta3 inhibitors; shares compounds with PLC-gamma1 inh; purified PLC-beta3, fluorogenic substrate fluorescence; inhibition, % at 12.3 µM; actives 1% (n = 3,300); AID 743261; in the data active = inhibition above about 11%
The depositor's hits bear a star; i = inactive; . = not tested or not shown. In the library only some 2.9% were active in any assay of this set; here they are far more common. Cut-off read from the data, not from the text of the source, unless noted: active = inhibition above about 9.5%; inactive = the rest.

SMILES	PLC-gamma1 inh	ADAM10 inh	PLCb3 inh	proKLK7 act	ADAM17 inh	PLCgamma1 ctr	PLCbeta3 conf
O=C(Oc1ccc(/C=N/NC(=O)c2ccccc2O)cc1)c1ccccc1	-15.9	5.3	-19.3	0.1	-5.4	.	.
CCOC(=O)N1CCN(C(=O)COc2ccccc2Cl)CC1	9.5*	5.5	10.4	-0.1	3.1	0.5	3.4
CC1=NN(Cc2ccccc2)C(=O)C1	12.8*	3.5	7.0	-0.6	1.5	-4.6	-3.1
COc1cc(N=Nc2ccc(Br)cc2)cc(C=O)c1O	2.8	-7.4	1.8	0.0	-0.9	.	.
Cc1cccc(C)c1-n1nnnc1C(c1ccnc2ccccc12)N1CCN(CC(=O)NC(C)C)CC1 (stereo unspecified)	-2.1	-11.8	0.8	0.9	-3.8	.	.
CCOC(=O)NC(=O)c1cn(Nc2ccccc2)c(=O)[nH]c1=O	10.2*	12.0	-3.3	0.3	-2.9	0.0	-0.5
CN(C)CCCN1C(=O)c2cccc3c([N+](=O)[O-])ccc(c23)C1=O	i	-11.9	i	-0.4	0.1	.	.
O=C(OC1CCN(c2ncc(C(F)(F)F)cc2Cl)CC1)c1cccc(C(F)(F)F)c1	0.6	7.8	1.6	-0.2	1.2	.	.
CCOC(=O)c1cc2c(=O)n3ccccc3nc2n(CCOC)c1=NC(=O)c1c(-c2c(F)cccc2Cl)noc1C	-23.9	-125.1	-33.4	0.3	-46.0	.	.
COc1ccc(/C=N/NC(=O)c2ccn[nH]2)cc1CSc1ccccn1	1.1	5.5	-5.7	-0.1	-2.2	.	.
Cc1ccc(O)c(-c2cc(C(=O)Nc3cccnc3)[nH]n2)c1	10.8*	1.9	-30.3	0.8	3.1	1.1	2.8
NS(=O)(=O)c1cccc(NC(=O)c2cc3ccccc3o2)c1	11.5*	3.1	-3.6	-0.2	-2.4	-4.0	-1.7
CCOC(=O)c1c(NC(=O)CN2C(=O)NC(C)(c3ccccc3)C2=O)sc(C)c1C (stereo unspecified)	0.4	4.5	-1.1	0.2	4.5	.	.
Cc1ccccc1CNS(=O)(=O)c1ccc2c(c1)OCCO2	6.2	7.0	4.2	0.3	4.4	.	.
CC(C(=O)N(C)C)N1c2cccc3cccc(c23)S1(=O)=O (stereo unspecified)	-110.7	-153.1	-152.1	8.0	-36.2	.	.
Cc1ccc(NC(=O)c2cc(-c3ccc(F)cc3)on2)cc1C	2.7	-1.4	-2.9	-0.3	-3.0	.	.
CC(=O)Nc1ccc(S(=O)(=O)NC2CC(=O)N(c3ccc(C)c(C)c3)C2)cc1 (stereo unspecified)	12.4*	7.8	-2.9	0.2	1.9	-1.9	-0.2
C[C@@H](NC(=O)C[C@H]1CC[C@H]2[C@@H](COc3ccc(NC(=O)Nc4ccccc4)cc3C(=O)N2C)O1)c1ccccc1	11.6*	1.0	3.0	0.0	-9.3	3.9	7.5
COc1ccc(C2(C)NC(=O)N(CC(=O)Nc3ccc(S(=O)(=O)N4CCCC4)cc3)C2=O)cc1 (stereo unspecified)	-0.4	1.0	-9.7	0.8	-2.0	.	.
CC12CCC(C(=O)Nc3nccs3)(OC1=O)C2(C)C (stereo unspecified)	10.2*	8.4	5.7	-0.1	-0.4	-3.3	-2.8
COc1ccccc1NC(=O)CSc1n[nH]c(Cc2ccccc2)n1	-0.1	0.0	-8.5	0.5	-0.5	.	.
CN(C)S(=O)(=O)N1CCC(Oc2cccc(C(=O)NC3CCCCC3)c2)CC1	0.2	-9.0	-5.4	0.0	-3.7	.	.
COc1ccc(OC)c(NC(=O)COC(=O)C2CCCCC2)c1	10.4*	14.9	12.2*	-0.4	4.2	-1.7	0.8
O=C(CCc1n[nH]c(=O)[nH]c1=O)N1CCOCC1	5.9	-1.1	11.1*	0.2	4.8	-7.7	-0.6
CCc1ccc(CSc2nccn2-c2ccccc2)cc1	-1.0	7.4	-1.5	0.7	0.7	.	.
SMILES	PLC-gamma1 inh	ADAM10 inh	PLCb3 inh	proKLK7 act	ADAM17 inh	PLCgamma1 ctr	PLCbeta3 conf
Cc1ccc(NC(=O)C2C3CC4OC(=O)C2C4C3)cc1Cl (stereo unspecified)	9.6*	-1.8	4.6	-0.1	2.5	-6.3	-6.2
CC(C)(C)OC(=O)N1CCC[C@H]1C(=O)N1CCC[C@H]1C(=O)NCc1ccncc1	12.5*	11.3	4.1	0.1	2.3	-4.0	-72.8
COc1ccc(C(c2nnnn2Cc2cccs2)N2CCN(c3ccccc3F)CC2)cc1OC (stereo unspecified)	10.7*	15.9	14.0*	0.3	8.3	4.5	4.0
CC(C)(C)C(=O)OCc1cn(-c2ccccc2)nn1	11.3*	-5.5	5.7	-0.2	-2.4	-4.8	-3.2
O=c1cc[nH]c2c1ccc1c(=O)cc[nH]c12	-413.9	-271.7	i	-61.1	-107.6	.	.
O=P(Cc1cc[n+]([O-])cc1)(c1ccccc1)c1ccccc1	6.5	6.1	11.3*	0.4	2.0	-2.7	0.8
Cc1cccc(Nc2ccccc2C(=O)OCC(=O)N2CCOCC2)c1C	-44.0	-0.4	-50.6	-1.9	1.8	.	.
Cc1cccc(Nc2nnc(SCc3cn4ccsc4n3)s2)c1	10.2*	5.4	0.6	-0.3	1.9	0.9	-1.4
Nc1nnc(Cc2ccccc2F)s1	-0.5	-0.4	2.0	0.2	-0.3	.	.
COc1ccc(OCc2cc(C(=O)NC(C)Cn3cncn3)no2)c(Cl)c1 (stereo unspecified)	10.7*	5.8	-8.4	0.4	-3.8	-9.4	-6.8
CCOC(=O)CC[C@H]1CC[C@]2(CCCN(S(=O)(=O)C3CCCCC3)C2)O1	2.7	1.7	-0.1	-0.1	0.6	.	.
COc1ccc(CCN(C)C(=O)CCNC(=O)c2ccc(Br)cc2)cc1OC	11.1*	4.7	2.5	0.1	-1.8	-2.7	0.6
O=S(=O)(NC1CCCCC1N1CCOCC1)c1ccc(Cl)cc1 (stereo unspecified)	11.7*	-13.5	-2.8	0.5	-5.0	-1.0	0.6
COc1ccc(N(C(=O)COc2ccccc2)C2C=CS(=O)(=O)C2)c(OC)c1 (stereo unspecified)	13.8*	8.8	5.1	0.5	6.6	-5.1	-1.7
CCOC(=O)c1cc2c(=O)n3ccccc3nc2n(C(C)C)c1=NC(=O)c1c(-c2ccccc2Cl)noc1C	-41.0	-229.4	-59.4	-8.1	-63.0	.	.
COc1ccc(N/N=C(\C#N)C(=N)N2CCCCC2)cc1	0.0	-8.0	-1.1	-0.1	-0.5	.	.
CCS(=O)(=O)c1ccc2oc(Nc3ccc(OC)cc3)nc2c1	-0.4	-3.6	-5.0	-0.2	-0.9	.	.
COc1ccc(NS(=O)(=O)c2ccc(Cl)c(C(=O)O)c2)cc1S(=O)(=O)N1CCCCC1	0.8	-10.8	-8.0	0.0	-1.4	.	.
COc1ccc2c(=O)c(-c3ccc(OC)c(OC)c3)coc2c1	4.7	11.8	7.3	0.5	1.8	.	.
O=C(CSc1ccccc1)N(c1ccc(Br)cc1)c1nccs1	14.3*	19.1	5.5	-0.2	8.1	-0.8	-1.5
